Screens from PubChem BioAssay.
RGS7-Gao = modulates binding of RGS7 to human Galphao; Multiplexed bead flow cytometry; actives lie on both sides; binding response (% of control), % at 10 µM; 220,000 tested, 0.35% active; AID 1439; in the data active = binding response below about 49% or above about 150%; inconclusive = no clear call, values can overlap the other calls; inactive = in between;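 also: fluorescent Galphao held in activated GDP-AlF4 state binding bead-coupled RGS7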
RGS4-Gao reg = human RGS4-Galphao interaction regulation | AID 1415 | 220,000 tested, 0.33% active | binding response (% of control), % at 10 µM | Multiplexed bead flow cytometry, RGS4-Galphao binding; actives lie on both sides | P09471; in the data active = binding response below about 49% or above about 150%; inactive = in between;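 also: fluorescent Galphao activated with aluminum fluoride binding bead-coupled RGS4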
GSH fluor = GSH bead compound fluorescence profile | fluorescence (KMESF) at 10 µM | 190,000 tested, 0.25% active | GSH beads flow cytometry, compound fluorescence 488/530 nm; stronger effect = higher value | AID 1776; in the data active = fluorescence above about 89;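 also: glutathione beads carrying GST-tagged Bcl family fusion proteins plus one bare bead set; values are compound well signal with DMSO vehicle wells as background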
Avidin bead fluor = compound fluoresces at 488/530 nm on avidin beads; fluorescence (KMESF) at 10 µM; 220,000 tested, 0.38% active; AID 1775; compound fluorescence 488/530 nm, flow cytometry; stronger effect = higher value; in the data active = fluorescence above about 47
RGS16-Gao = regulators of human RGS16-Galphao interaction; O15492+P09471; bead-based flow cytometry RGS16-Galphao binding, fluorescence; actives lie on both sides; binding response (% of control), % at 10 µM; 220,000 tested, 0.38% active; AID 1441;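 also: Galphao activated by GDP with aluminum fluoride before binding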
Target sequence (O15492 whole entry, looked up): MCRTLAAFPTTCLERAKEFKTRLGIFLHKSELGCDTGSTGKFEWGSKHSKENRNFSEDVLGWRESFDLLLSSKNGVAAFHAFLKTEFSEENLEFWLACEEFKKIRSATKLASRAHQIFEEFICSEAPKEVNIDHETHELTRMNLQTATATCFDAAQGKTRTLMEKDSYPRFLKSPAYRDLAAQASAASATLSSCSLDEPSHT
Target sequence (P09471 whole entry, looked up): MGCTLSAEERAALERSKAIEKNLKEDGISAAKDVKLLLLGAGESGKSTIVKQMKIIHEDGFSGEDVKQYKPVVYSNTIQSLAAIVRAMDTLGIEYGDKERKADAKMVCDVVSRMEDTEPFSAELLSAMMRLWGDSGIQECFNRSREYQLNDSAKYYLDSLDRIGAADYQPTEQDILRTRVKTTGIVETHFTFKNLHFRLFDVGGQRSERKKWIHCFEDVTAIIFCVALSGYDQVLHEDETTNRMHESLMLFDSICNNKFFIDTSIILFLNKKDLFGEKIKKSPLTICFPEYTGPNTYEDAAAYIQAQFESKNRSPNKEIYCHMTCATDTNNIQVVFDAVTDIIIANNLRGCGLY
RGS8-Gao reg = regulators of human RGS8-Galphao interaction; AID 1423; response (percent of control binding), % at 10 µM; 220,000 tested, 0.34% active; multiplexed bead flow cytometry, RGS8-Galphao binding; actives lie on both sides; P09471; in the data active = response below about 60% or above about 140%; inactive = in between;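 also: Galphao activated as the GDP aluminium fluoride complex binding bead-coupled RGS8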
RGS-Gao = modulates binding between human RGS4 and Galphao. multiplexed bead flow cytometry, RGS–Galpha-o binding. 1,600 tested, 99% active. AID 1504. RGS4–Galpha-o binding response, % at 10 µM. shares compounds with RGS16-Gao;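 also: fluorescently labeled Galpha-o bound to GDP with aluminium fluoride binding biotinylated RGS beads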
Avidin counter = counter-screen: compounds disrupting biotin binding to avidin beads. shares compounds with RGS16-Gao. streptavidin beads, fluorescein-biotin binding, flow cytometry. inhibition, % at 10 µM. 1,700 tested, under 10 active. AID 1783;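 active = inhibition above 50%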;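 also: median green fluorescence of gated singlet beads compared with DMSO control wells; 0% = DMSO wells and 100% = complete loss of bead fluorescence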
RGS8-Gao single = RGS8-Galphao interaction regulation, single point confirmation. shares compounds with RGS16-Gao. bead-based flow cytometry RGS8-Galphao binding, fluorescence; actives lie on both sides. binding response (% of control), % at 10 µM. 1,700 tested, 3% active. AID 1836; in the data active = binding response below about 72% or above about 130%; inactive = in between;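 also: Galphao activated as GDP AlF4 complex before binding bead RGS8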
RGS7-Gao single = RGS7-Galphao interaction regulation, single point confirmation; 1,700 tested, 7.8% active; bead-based flow cytometry RGS7-Galphao binding; actives lie on both sides; shares compounds with RGS16-Gao; response (percent of control binding), % at 10 µM; in the data active = response below about 75% or above about 130%; inactive = in between;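 also: fluorescent Galphao activated with GDP and aluminum fluoride binding bead-coupled RGS7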
RGS16-Gao single = RGS16-Galphao interaction regulation, single point confirmation. shares compounds with RGS16-Gao. bead-based flow cytometry, RGS16-Galphao binding; actives lie on both sides. response (% of control binding), % at 10 µM. 1,700 tested, 4% active. AID 1838; in the data active = response below about 74% or above about 130%; inactive = in between;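 also: Galphao activated as the GDP aluminium fluoride complex binding bead-coupled RGS16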
RGS4-Gao single = RGS4-Galphao interaction regulation, single point confirmation. binding response (% of control), % at 10 µM. 1,700 tested, 4% active. shares compounds with RGS16-Gao. RGS4-Galphao binding, multiplexed bead flow cytometry; actives lie on both sides; in the data active = binding response below about 74% or above about 130%; inactive = in between
RGS19-Gao single = confirmation of regulators of human RGS19-Galphao interaction; AID 1841; bead-based flow cytometry RGS19-Galphao binding; actives lie on both sides; shares compounds with RGS16-Gao; 1,700 tested, 5% active; response (percent of control binding), % at 10 µM; in the data active = response below about 50% or above about 160%; inactive = in between;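 also: 100% = no compound control and 0% = blank background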
* marks the source's active call; other numbers are inactive results; [ ] = another dose, or the depositor's remark. Only some compounds are listed: those with a hit (about 1.2% of all), similar ones and a draw of the others. Unless noted, no rule for the calls is given here.

Results for c1ccc(CCn2nnnc2C(c2cccnc2)N2CCN(c3ccccc3)CC2)cc1 (stereo unspecified) ?
RGS7-Gao: 85; RGS4-Gao reg: 77; GSH fluor: 7; Avidin bead fluor: 10; RGS16-Gao: 80; RGS8-Gao reg: 88

How did O=[N+]([O-])c1cccc(/C=N/n2c(COc3ccccc3)n[nH]c2=S)c1 do in these assays?
RGS7-Gao: 117; RGS4-Gao reg: 118; GSH fluor: 17; Avidin bead fluor: 7; RGS16-Gao: 272*[activator]; RGS8-Gao reg: 140; RGS-Gao: 118*; Avidin counter: -2; RGS8-Gao single: 93; RGS7-Gao single: 88; RGS16-Gao single: 85; RGS4-Gao single: 89; RGS19-Gao single: 75

What do the screens show for `CCn1c(CCNC(=O)c2cccs2)n[nH]c1=S`?
RGS7-Gao: 103; RGS4-Gao reg: 105; GSH fluor: 17; Avidin bead fluor: 17; RGS16-Gao: 100; RGS8-Gao reg: 99

What do the screens show for `CCN(CC)C(=O)CN1CCN(c2ncccn2)CC1`?
RGS7-Gao: 122; RGS4-Gao reg: 120; GSH fluor: 31; Avidin bead fluor: 3; RGS16-Gao: 271; RGS8-Gao reg: 142*[activator]; RGS-Gao: 120*; Avidin counter: 0; RGS8-Gao single: 100; RGS7-Gao single: 86; RGS16-Gao single: 93; RGS4-Gao single: 96; RGS19-Gao single: 83

What do the screens show for `COc1ccc(-c2noc(Cc3ccc(Cl)cc3)n2)cc1OC`?
RGS7-Gao: 167*[activator]; RGS4-Gao reg: 109; GSH fluor: 28; Avidin bead fluor: 67*; RGS16-Gao: 93; RGS8-Gao reg: 98; RGS-Gao: 109*; Avidin counter: -1; RGS8-Gao single: 103; RGS7-Gao single: 99; RGS16-Gao single: 101; RGS4-Gao single: 101; RGS19-Gao single: 102

Results for CC1=C(C(=O)OCC2CCCO2)C(c2ccsc2)C2=C(CC(C)(C)CC2=O)N1 (stereo unspecified) ?
RGS7-Gao: 98; RGS4-Gao reg: 98; GSH fluor: 10; Avidin bead fluor: 15; RGS16-Gao: 103; RGS8-Gao reg: 98

What do the screens show for `Cn1c(SCC(=O)N/N=C/C=C/c2ccccc2[N+](=O)[O-])nc2ccccc21`?
RGS7-Gao: 101; RGS4-Gao reg: 100; GSH fluor: 10; Avidin bead fluor: 28; RGS16-Gao: 97; RGS8-Gao reg: 100

Results for CCOC(=O)/C(C#N)=N/Nc1c(C)n(C)n(-c2ccccc2)c1=O ?
RGS7-Gao: 103; RGS4-Gao reg: 102; GSH fluor: 11; Avidin bead fluor: 9; RGS16-Gao: 101; RGS8-Gao reg: 103
